# PP5 inh: blocks human protein phosphatase 5 activity; actives 0.18% (n = 320,000); P53041; inhibition, % at 6.7 µM; purified PP5c, OMFP substrate fluorescence; AID 1987;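 active = inhibition above the campaign's mean inhibition across all tested compounds plus 3 SD, cut at about 9.5% in these data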
# pPAFAH FP inh: inhibitors of human plasma PAF acetylhydrolase (pPAFAH) | Q13093 | recombinant pPAFAH, FP-rhodamine probe fluorescence polarization | actives 1.5% (n = 330,000) | AID 463082 | inhibition, % at 3.39 µM;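 active = inhibition above the mean inhibition across the screen plus 3 SD, cut at about 25% in these data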;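 also: inhibitors block binding of the rhodamine activity-based probe so polarization drops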
# PP1 inh: blocks human PP1-alpha phosphatase, a PP5 counter-screen; P62136; purified PP1alpha, OMFP fluorescence; inhibition, % at 6.7 µM; actives 0.9% (n = 320,000); AID 2235;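 active = inhibition above the mean inhibition of all tested compounds plus 3 SD, computed separately for each screening campaign, cut at about 15% in these data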
# Target sequence (P62136 whole entry, looked up): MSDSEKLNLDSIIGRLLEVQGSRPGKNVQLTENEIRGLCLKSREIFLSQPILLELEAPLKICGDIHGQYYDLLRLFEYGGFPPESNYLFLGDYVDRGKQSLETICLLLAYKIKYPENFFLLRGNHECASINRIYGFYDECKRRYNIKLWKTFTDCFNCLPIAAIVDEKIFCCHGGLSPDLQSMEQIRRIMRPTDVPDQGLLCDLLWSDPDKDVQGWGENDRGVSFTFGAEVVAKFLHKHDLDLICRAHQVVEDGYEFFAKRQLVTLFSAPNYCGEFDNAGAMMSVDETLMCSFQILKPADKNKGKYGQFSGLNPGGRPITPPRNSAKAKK
# PAFAH1B2 FP inh: blocks human PAF acetylhydrolase 1b catalytic subunit 2 | P68402 | recombinant PAFAH1B2, FP-rhodamine activity probe, fluorescence polarization | inhibition, % at 3.39 µM | actives 1.2% (n = 340,000);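 active = inhibition above the mean of all tested compounds plus 3 SD, cut at about 24% in these data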
# Target sequence (P68402 whole entry, looked up): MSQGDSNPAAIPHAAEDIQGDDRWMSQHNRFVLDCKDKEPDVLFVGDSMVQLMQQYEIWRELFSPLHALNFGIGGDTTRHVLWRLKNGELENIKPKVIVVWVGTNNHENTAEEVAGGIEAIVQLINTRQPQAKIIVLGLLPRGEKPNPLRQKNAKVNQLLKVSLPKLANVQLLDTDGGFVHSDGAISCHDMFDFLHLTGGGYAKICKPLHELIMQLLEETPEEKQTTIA
# PAFAH1B3 FP inh: blocks human PAF acetylhydrolase 1B catalytic subunit 3 | actives 0.28% (n = 340,000) | Q15102 | recombinant PAFAH1B3, FP-rhodamine probe, fluorescence polarization | inhibition, % at 3.39 µM;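 active = inhibition above the screen-wide average of all tested compounds plus 3 SD, cut at about 25% in these data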
# PAFAH2 inh: PAFAH2 (human) inhibition; recombinant PAFAH2, FP-rhodamine activity probe, fluorescence polarization; inhibition, % at 3.39 µM; actives 0.99% (n = 340,000); AID 492956;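 active = inhibition above the mean over all tested compounds plus 3 SD, cut at about 30% in these data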;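 also: inhibitors block probe labeling of enzyme so polarization drops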
# PP1 confirm: confirmation of human PP1 phosphatase inhibitors; shares compounds with PP1 inh; purified PP1alpha, OMFP substrate fluorescence; inhibition, % at 6.7 µM; actives 52% (n = 1,900); AID 2358;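 active = mean PP1 inhibition above a set limit taken from the earlier primary screen, cut at about 15% in these data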
# PP5 inh counter: counter-screen for PP1 inhibitors: human PP5 phosphatase inhibition; purified PP5c, OMFP fluorescence; shares compounds with PP1 inh; actives 4% (n = 1,900); inhibition, % at 6.7 µM;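 active = mean PP5 inhibition over triplicate wells above about 9.5% taken from the earlier PP1 screen, limit read from the data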
# Hits are given with their value; 0 = inactive; - = not tested or not shown. Compounds with a hit are over-represented: about 3.4% of the library has one in this group of screens.
SMILES,PP5 inh,pPAFAH FP inh,PP1 inh,PAFAH1B2 FP inh,PAFAH1B3 FP inh,PAFAH2 inh,PP1 confirm,PP5 inh counter
Cc1ccccc1Nc1nc(NCc2ccco2)c2ccccc2n1,0,0,24.6,0,0,0,0,0
CC(Oc1cccc(Cl)c1)C(=O)Nc1nc(-c2ccccn2)cs1 (stereo not drawn),0,0,29.6,0,0,0,35.5,0
COc1ccc(S(=O)(=O)N(CC(=O)N2CCN(c3ccccc3OC)CC2)c2ccccc2)cc1,0,0,0,0,0,0,-,-
C#CCOCCOCCOCCNc1nc(N2CCN(C(=O)[C@H](Cc3ccc(O)cc3)n3cc([C@@H](N)C(C)CC)nn3)CC2)nc(N2CCN(C(=O)[C@H](Cc3cc4ccccc4[nH]3)n3cc([C@@H](N)CC(C)C)nn3)CC2)n1 (stereo partly drawn),0,0,20,-,-,-,0,0
N#Cc1c(-c2ccccc2)nc(SCc2ccc(Cl)cc2)[nH]c1=O,0,0,17.9,35.0,0,0,0,0
COCC(=O)NC1CCN(CC(=O)Nc2ccc(OC)cc2[N+](=O)[O-])CC1,0,0,0,0,0,0,-,-
Cc1cccc(C)c1Nc1nnc(SCC(=O)Nc2cc(S(=O)(=O)N3CCCCC3)ccc2Cl)s1,0,0,24.4,0,0,0,20.8,0
Cc1ccc(N2CC(C(=O)NC(C)CCc3ccccc3)CC2=O)cc1 (stereo not drawn),0,0,0,0,0,0,-,-
O=C(c1cccc(S(=O)(=O)NCc2ccccc2)c1)N1CCCCC1,0,0,0,0,0,0,-,-
C[C@H](NC(=O)c1ccccc1)C(=O)Nc1nc(-c2ccccn2)cs1,0,0,0,0,0,0,-,-
COc1cc(C(=O)OCC(=O)NC2CCCC2)cc(OC)c1OC,0,0,0,0,0,0,-,-
Cc1cc(C)c2sc(NNC(=O)c3ccc(S(=O)(=O)N4CCc5ccccc5C4)cc3)nc2c1,0,0,24,0,0,0,37,0
Cc1ccc(-n2c(O)c(/C=N/Nc3ccc(S(=O)(=O)N4CCOCC4)cc3[N+](=O)[O-])c3ccccc3c2=O)c(C)c1,0,0,17.6,63.9,0,33.9,17.6,0
Cc1ccc2nc(N3C(=O)C(O)=C(C(=O)c4ccc(C)o4)C3c3cccc(O)c3)sc2c1 (stereo not drawn),0,0,25,0,0,0,27,9.7
COc1ccc(C(CNC(=O)c2ccc(-c3ccccc3)cc2)N(C)C)cc1OC (stereo not drawn),0,0,43.2,0,0,0,0,0
O=C(Cc1c[nH]c2ccccc12)N1CCN(S(=O)(=O)c2ccc(Cl)cc2)CC1,-,-,-,0,0,0,-,-
CCCCC(=O)NC(c1ccc(Cl)cc1)c1ccc2cccnc2c1O (stereo not drawn),0,0,32,0,0,0,21,0
COc1ccc(Nc2cc(Nc3ccc(OC)cc3)ncn2)cc1,0,0,0,0,0,0,-,-
O=C(Cc1ccccc1)NCCSCc1ccco1,0,0,0,0,0,0,-,-
Cc1ccc(S(=O)(=O)c2cc3cc(Br)ccc3oc2=O)cc1,0,0,0,0,0,0,-,-
CCOC(=O)Nc1ccc2c(COC(=O)c3ccccc3O)cc(=O)oc2c1,0,0,0,0,0,0,-,-
COCCn1c(C)cc(C2=NNC(=Nc3ccc(OC)cc3)SC2)c1C,0,0,20,0,0,0,0,0
O=[N+]([O-])c1cc(Cl)cc(/C=N/NC(=S)Nc2ccc(S(=O)(=O)N3CCOCC3)cc2)c1O,0,51.9,19.0,37.2,0,41.9,19.2,0
COc1ccc(NC(=O)c2c(C)cc(=O)oc2C)c(OC)c1,0,0,35.5,0,0,0,0,0
Cc1ccc(CNC(=O)/C=C/c2ccc(S(=O)(=O)NCc3ccco3)cc2)cc1,0,0,0,0,0,0,-,-
SMILES,PP5 inh,pPAFAH FP inh,PP1 inh,PAFAH1B2 FP inh,PAFAH1B3 FP inh,PAFAH2 inh,PP1 confirm,PP5 inh counter
O=C1/C(=C/c2cccnc2)SC(=S)N1NS(=O)(=O)c1ccccc1,0,0,0,0,0,0,-,-
Clc1ccc(N=c2ssnc2Cl)cc1,0,0,19.3,0,0,0,0,0
Oc1oc(-c2ccccc2)nc1C=Nc1ccccc1,0,0,0,0,0,0,-,-
O=C(/C=C/c1ccccc1)Nc1ccc2c(c1)OCCO2,0,0,0,0,0,0,-,-
COc1ccc(-c2coc3c(CN4CCCCC4)c(O)c(CN4CCCCC4)c(O)c3c2=O)cc1,0,0,29,-,-,-,0,0
COc1ccc(C(=O)NCC(=O)Nc2ccc(-c3ccccc3)cc2)cc1,0,0,20,0,0,0,33,0
Cc1cc(C)cc(C(=O)OCC(=O)NCc2cccs2)c1,0,0,0,0,0,0,-,-
Brc1ccc(N/N=C(/N=Nc2nn[nH]n2)c2ccccc2)cc1,0,60.5,19.2,0,0,44.3,24.2,0
COCCOc1ccc(C(F)(F)F)cc1NC(=O)c1ccccc1F,0,0,0,0,0,0,-,-
Cc1ccc(Cl)c(NC(=O)COC(=O)C2CCC2)c1Cl,0,0,0,0,0,0,-,-
COc1cccc(/C=N/Nc2ncnc3scc(-c4ccccc4)c23)c1O,0,0,26,0,0,0,32,0
O=C(COC(=O)c1cc[n+]([O-])cc1)Nc1ccccc1Cl,0,0,0,0,0,0,-,-
CCC(c1nnnn1Cc1ccccc1)N1CCN(C(=O)c2ccco2)CC1 (stereo not drawn),0,0,0,0,0,0,-,-
CC(C)(C)c1ccc(NC(=O)COc2ccc(-n3ccnc3)cc2)cc1,0,0,18.4,0,0,0,0,0
CCNC(=O)CSC1=N/C(=C\c2ccc(O)c(OCC)c2)C(=O)N1c1ccc(OC(F)F)cc1,0,0,18,0,0,0,19,0
O=C1CCCN1c1ccc(S(=O)(=O)NCCOc2ccccc2)cc1,0,0,0,0,0,0,-,-
CCN(C(=O)COc1cc(=O)n(C)c2ccccc12)c1cccc(Cl)c1,0,0,0,0,0,0,-,-
O=C1C=C(Nc2ccccc2O)c2ccccc2C1=O,0,0,0,0,0,0,-,-
COc1ccc(N2CCN(C(=O)CSc3ncnc4scc(-c5ccc(C)cc5)c34)CC2)cc1,0,0,25.9,0,0,0,18.9,0
Cc1ccc(NS(=O)(=O)c2cc(Br)cnc2N)c(Cl)c1,0,0,0,0,0,0,-,-
Cc1cccc(C(=O)NC(C(=O)Nc2nc(-c3ccccn3)cs2)C(C)C)c1 (stereo not drawn),0,0,20.6,0,0,0,24.9,0
CCCCCCCCCCCCCCCCn1cc[n+](C)c1,0,0,25,0,0,0,0,0
CCOC(=O)c1cnc(-n2[nH]c(C)c(Cc3ccccc3)c2=O)[nH]c1=O,0,0,27.5,0,0,0,0,0
CCOC(=O)c1c(C)[nH]c(C(=O)CSc2nnc(C3CC3)n2N)c1C,0,0,0,0,0,0,-,-

# Bioassay records (PubChem BioAssay)
